Texas Red fluor – qHTS Assay for Spectroscopic Profiling in Texas Red Spectral Region; Compound fluorescence, Texas Red channel, 547/618 nm; hits give high values; max dye-equivalent concentration, M; hit rate 0.06% among 59,000; AID 587, 2007; in the data active = max dye-equivalent concentration above about 10 nM; inconclusive = between about 1.1 nM and that limit
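Fluorescence at ex 547/em 618 nm, normalized against an on-plate Texas Red standard series to give dye-equivalent concentration per compound concentration. Buffer 100 mM Tris, pH 8.0; 15 min RT incubation before CCD imaging.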
Rhodamine autofl – qHTS Assay for Spectroscopic Profiling in Rhodamine Spectral Region; Rhodamine-region fluorescence, 547/598 nm, Tris buffer; hits give high values; max dye-equivalent concentration, M; hit rate 0.05% among 59,000; AID 594, 2007; in the data active = max dye-equivalent concentration above about 11 nM; inconclusive = between about 1.1 nM and that limit
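Steps: pin-transfer compounds into pH 8.0 Tris (100 mM), hold 15 min at room temperature, image with a 547/598 nm filter pair, and convert intensities to rhodamine-equivalent concentration using a six-point on-plate rhodamine series.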
A647 autofl – qHTS Assay for Spectroscopic Profiling in A647 Spectral Region | AID 592, 2007 | Compound fluorescence, A647 channel (570/671 nm), Tris buffer | max dye-equivalent concentration, M | 59,000 tested, under 10 active
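Compound fluorescence was measured in 100 mM Tris buffer, pH 8.0, after 15 min at room temperature, using 570 nm excitation and 671 nm emission filters. Signal was normalized to a per-plate Alexa 647 standard curve and expressed as dye-equivalent concentration at each compound concentration.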
A488 autofl – qHTS Assay for Spectroscopic Profiling in A488 Spectral Region | compound autofluorescence, A488 spectral region, dye equivalency; Compound Type: qHTS ECL - MLSMR | max dye equivalency, M | hit rate 0.1% among 59,000
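Compound autofluorescence was read in 100 mM Tris pH 8.0 after 15 min at room temperature, ex 480 nm/em 540 nm. Intensities were converted to A488 dye-equivalent concentration using an on-plate six-point A488 standard curve.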
Fluorescein fluor – qHTS Assay for Spectroscopic Profiling in Fluorescein Spectral Region; AID 593, 2007; Compound autofluorescence, 480/540 nm, fluorescein-equivalent; hits give high values; hit rate 0.91% among 59,000; max fluorescein-equivalent concentration, M; in the data active = max fluorescein-equivalent concentration above about 10 nM; inconclusive = between about 1.1 nM and that limit
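Autofluorescence profiling; 100 mM Tris, pH 8.0; incubation 15 min at RT; ex/em 480/540 nm; result as fluorescein-equivalent concentration.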
Resorufin fluor – qHTS Assay for Spectroscopic Profiling in Resorufin Spectral Region; Compound fluorescence, resorufin region 547/598 nm, buffer; hits give high values; max dye-equivalent concentration, M; hit rate 0.04% among 59,000
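Compounds in 100 mM Tris buffer, pH 8.0, incubated 15 min at room temperature, then read with 547 nm excitation and 598 nm emission filters. Fluorescence was converted to dye-equivalent concentration using an on-plate six-point resorufin standard curve.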
Each line names hits and unclear results; the compound was inactive in the other large screens. Sampled rows, rich in hits. Any-hit rate of the full collection: about 0.95%. Unless noted, the rule behind the calls is not given here.

OCc1ccncc1.OCc1ccncc1.[Cl][Pt]([Cl])([Cl])[Cl]	none
Cc1cc2c(cc1C)NC(c1c(C)n(C)n(-c3ccccc3)c1=O)C1=C(CC(C)(C)CC1=O)N2 (stereo unspecified)	Texas Red fluor inconclusive, A488 autofl inconclusive, Fluorescein fluor 4.33e-08M
COC(=O)c1ccc(C2/C(=C(/O)c3ccc(OC(C)C)cc3)C(=O)C(=O)N2c2cc(C)on2)cc1 (stereo unspecified)	Texas Red fluor inconclusive
COc1ccc(C2C=C(c3ccc(Br)s3)Nc3ncnn32)cc1OC (stereo unspecified)	A488 autofl 7.3e-08M, Fluorescein fluor 1.3e-06M
C[C@@H](C(=O)O)/C(=C/c1ccc2c(c1)OCO2)C(=O)O	Fluorescein fluor inconclusive
O=C(O)/C=C\C=C/c1ccc2c(c1)OCO2	none
COC(=O)C(C#N)c1nc2ccccc2nc1N1CCCC1 (stereo unspecified)	none
CC1(C)CC(=O)C2=C(C1)N1CCCCC1CC2=O (stereo unspecified)	Fluorescein fluor 1.5e-08M
CCOC(=O)N1CCN(c2nc3ccccc3nc2C(C#N)C(=O)NCCc2ccccc2)CC1 (stereo unspecified)	Fluorescein fluor 1.1e-08M
CN(C)C(=O)c1ccc(-c2nccc(NCc3cccnc3)n2)cc1	Fluorescein fluor inconclusive
Cc1cccc(-n2c(O)c(C=Nc3c(C)n(C)n(-c4ccccc4)c3=O)c3ccccc3c2=O)n1	A488 autofl inconclusive, Fluorescein fluor 5.7e-08M
O=c1oc2c3c4c(cc2c(C(F)(F)F)c1CCN1CCOCC1)CCCN4CCC3	Texas Red fluor inconclusive, A488 autofl inconclusive, Fluorescein fluor 4.6e-08M
CCn1nc(C)c(/C=C2\CCCC3=C2OC(N)=C(C#N)C3c2c(C)nn(CC)c2C)c1C (stereo unspecified)	Fluorescein fluor 2.4e-08M
c1cncc(-c2cncnc2NC2CCNCC2)c1	Fluorescein fluor 1.4e-08M
COc1ccccc1C(=O)Nc1ccccn1	Texas Red fluor inconclusive, Fluorescein fluor inconclusive
Cc1ccc(N2C(=O)[C@@H]3[C@H](C2=O)C2CCCN2[C@@H]3C(=O)c2ccccc2)cc1 (stereo partly specified)	Fluorescein fluor inconclusive
CC(=O)N(C[C@@H](O)CO)c1c(I)c(C(=O)NC[C@@H](O)CO)c(I)c(C(=O)NC[C@@H](O)CO)c1I	Fluorescein fluor inconclusive
COc1cccc(C2=CC(c3ccc(C)cc3)n3ncnc3N2)c1 (stereo unspecified)	Texas Red fluor inconclusive, Fluorescein fluor 1.03e-08M
COCCCNC(=O)C(C#N)c1nc2ccccc2nc1N1CCCC1 (stereo unspecified)	A488 autofl inconclusive, Fluorescein fluor 6.6e-08M
O=C1C2CC=C(Cl)CC2C(=O)N1CCc1ccccc1 (stereo unspecified)	Fluorescein fluor 2.03e-08M
CCN1C(=O)/C(=C\N2CCCc3ccccc32)SC1=S	Texas Red fluor inconclusive, Fluorescein fluor 2e-08M
CCCCNC(=O)C(C#N)c1nc2ccccc2nc1N1CCN(Cc2ccc3c(c2)OCO3)CC1 (stereo unspecified)	Fluorescein fluor inconclusive
O=C(CN1C(=O)c2cccc3cccc1c23)N1CCN(c2ccccc2)CC1	none
NC(CSS(=O)(=O)O)=N[C@@H]1C[C@H]2CC[C@@H]1C2	none
N#CC(C(=O)NCc1ccccc1)c1nc2ccccc2nc1N1CCCC1 (stereo unspecified)	A488 autofl 2.2e-08M, Fluorescein fluor 3.9e-07M
COc1cc(O)c2c(O)c3c(c4c2c1[C@@]1(C4)C(C)=CCCC1(C)C)[C@H](O)[C@@]1(O)CC(=O)C(C(N)=O)=C(O)[C@]1(O)C3=O	Fluorescein fluor 2.05e-08M
N#Cc1c(N)sc2c1CCCCCC2	none
Cc1ccc(-c2c3c(=O)n(C)c(=O)n(C)c3c3nnc4ccccc4n23)cc1	A488 autofl inconclusive, Fluorescein fluor 1.1e-07M
CN(C)/C=c1\sc2c(C#N)cc(C(=O)c3ccc(Br)cc3)n2c1=O	A488 autofl 4.3e-08M, Fluorescein fluor 8.1e-07M
CCOC(=O)c1sc(N)c(C#N)c1CSc1nc2ccc(OCC)cc2[nH]1	none
CS(=O)(=O)N1CCC2(CCCN(C(c3ccccc3)c3ccccc3)C2)CC1	none
O=C(c1ccc(N2C(=O)C3CC=C(Cl)CC3C2=O)cc1)N1CCCCC1 (stereo unspecified)	none

Source: PubChem (National Center for Advancing Translational Sciences (NCATS))
